# Potency and affinity values are given separately. Results filed as inconclusive are left out. Unmarked numbers belong to inactive results.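 The calls were made as follows: active = fluorescent signal drops by 40% or more, counted as a hit; inconclusive = no clear call, values can overlap the other calls; inactive = the rest, including any activity in the opposite direction.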
# Experiment: blockers of FN fibrillogenesis by fibroblasts – AH1F cells, Alexa488-FN fluorescence, cherry-picks, dose response (AID 1035475);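 also: AH1F fibroblasts incorporating labeled fibronectin into their extracellular matrix; 0% = neutral control wells and -100% = wells without labeled fibronectin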
# Details: Alexa488-fibronectin deposition fluorescence, overnight; series mostly up to 35 µM; activity change, negative = inhibition: at the top concentration
row,SMILES,"activity change, negative = inhibition"
1,Cc1ccccc1S(=O)(=O)N1CC[C@H]2[C@H](CO)Nc3ccc(-c4ccc(C#N)cc4)cc3[C@H]21,-14.9%
2,O=S(=O)(c1ccccc1F)N1CC[C@@H]2[C@H]1c1cc(-c3cccc(F)c3)ccc1N[C@@H]2CO,30.4%
3,Cc1cccc(NC(=O)Nc2ccc(S(=O)(=O)Nc3onc(C)c3C)cc2)c1,-8.12%
4,N#C[C@@H]1[C@@H](c2ccccc2C2=CCCCC2)[C@@H](CO)N1S(=O)(=O)c1ccccc1,35.2% [at 30 µM]
5,C[C@@H]1CN([C@H](C)CO)C(=O)c2cc(-c3ccccc3)cnc2O[C@@H]1CN(C)C(=O)c1cccc(F)c1,46%
6,Cc1ccc(N(CC(=O)NCc2ccco2)S(=O)(=O)c2ccccc2)cc1,5.82%
7,O=C(Nc1ccccc1F)N1C[C@@H]2[C@H](c3ccccc31)[C@@H](CO)N2C(=O)C1CC1,16.1%
8,N#C[C@H]1[C@@H](c2ccccc2C2=CCCCC2)[C@H](CO)N1S(=O)(=O)c1ccccc1,34.4% [at 30 µM]
9,O=C(CCC(=O)c1cccs1)NCc1cccnc1,-16.4%
10,C[C@H]1CN([C@@H](C)CO)C(=O)c2cc(-c3ccccc3)cnc2O[C@H]1CN(C)C(=O)c1cccc(F)c1,20.6%
11,COc1cccc(S(=O)(=O)N2CC[C@@H]3[C@H]2c2cc(-c4ccc(C#N)cc4)ccc2N[C@@H]3CO)c1,-9.22%
12,N#C[C@H]1[C@@H](c2ccccc2C2=CCCCC2)[C@@H](CO)N1S(=O)(=O)c1ccccc1,19.1%
13,O=S(=O)(c1ccccc1F)N1CC[C@H]2[C@H](CO)Nc3ccc(-c4cccc(F)c4)cc3[C@H]21,11.5%
14,COC(=O)c1c(NC(=O)CN2CCN(c3ccccc3Cl)CC2)sc(C)c1C,-27.9%
15,Cc1ccc(S(=O)(=O)N2CC[C@H]3[C@H](CO)Nc4ccc(-c5cccc(C(=O)N(C)C)c5)cc4[C@H]32)cc1,-23.6%
16,O=S(=O)(c1cccc(F)c1)N1CC[C@@H]2[C@H]1c1cc(-c3cccc(F)c3)ccc1N[C@@H]2CO,10.5%
17,CO[C@H]1CN(C)C(=O)c2ccc(NC(=O)Nc3ccc(Cl)c(Cl)c3)cc2OC[C@H](C)NC[C@H]1C,-31.4%
18,COCC(=O)Nc1ccc2c(c1)C(=O)N(C)[C@H]1CC[C@@H](CC(=O)NCc3ccccc3Cl)O[C@@H]1CO2,40.5%

row,SMILES,"activity change, negative = inhibition"
1,N#C[C@@H]1[C@@H](c2ccccc2C2=CCCCC2)[C@H](CO)N1S(=O)(=O)c1ccccc1,23.1%
2,CN(C)C(=O)c1ccc(-c2ccc3c(c2)[C@H]2[C@H](CCN2C(=O)c2ccc(F)cc2)[C@H](CO)N3C)cc1,29.3%
3,COC(=O)C[C@H]1CC[C@H]2[C@@H](COc3ccc(NC(=O)Cc4cccs4)cc3C(=O)N2C)O1,28%
4,O=C(CN1CCCC1)Nc1ccc(Oc2ccc(NC(=O)CN3CCCC3)cc2)cc1,-14.8%
5,CSc1ccccc1C(=O)C1CCCN(C(=O)CCc2cccnc2)C1 (stereo not given),0.764%
6,CC(C)(C)[S@@](=O)N1Cc2cc(C(=O)NCc3ccccc3F)nc(-c3cccc(-c4ccncc4)c3)c2[C@H]1CCO,-7.62%
7,COC(=O)C[C@@H]1CC[C@H]2[C@H](COc3ccc(NC(=O)Cc4cccs4)cc3C(=O)N2C)O1,-0.769% [at 30 µM]
8,O=C(c1cccnc1)N1C[C@H]2[C@@H](c3ccccc31)[C@@H](CO)N2CC1CCCC1,44.1%
9,COCC(C)n1c(SCc2nc(N)nc(Nc3ccccc3C)n2)nc2ccccc2c1=O (stereo not given),-35.8%
10,C[C@H](CO)N1C[C@H](C)[C@@H](CN(C)C(=O)c2cccc(F)c2)Oc2ncc(-c3ccccc3)cc2C1=O,20.2%
11,COc1cccc(-c2ccc3c(c2)[C@H]2[C@H](CCN2S(=O)(=O)c2cccc(OC)c2)[C@@H](CO)N3)c1,-7.81%
12,C[C@H](CO)N1C[C@H](C)[C@@H](CN(C)C(=O)Nc2cccc3ccccc23)Oc2c(NC(=O)Nc3ccc(C(F)(F)F)cc3)cccc2C1=O,22.4%
13,c1ccc2[nH]c(SCc3cn4cccnc4n3)nc2c1,-10.3%
14,C[C@@H]1CN([C@H](C)CO)C(=O)c2cc(NC(=O)CCCN(C)C)ccc2O[C@H]1CN(C)Cc1ccc(-c2ccccc2)cc1,3.88%
15,C[C@@H](O)C#Cc1ccc2c(c1)O[C@@H](CN(C)C)[C@@H](C)CN([C@@H](C)CO)S2(=O)=O,21.2%
16,CCOC(=O)C1=C(C)Nc2nc3ccccc3n2C1c1ccncc1 (stereo not given),0.713%
17,CCOc1ccccc1NC(=O)c1c(NC(=O)CCC(=O)O)sc2c1CCCCC2,-7.79%

# Source: PubChem BioAssay AID1035475 (Broad Institute, 2014)
